The list is not random: actives were taken first. Their share in the collection is about 11%.
NIH3T3 tox – NIH 3T3 cell cytotoxicity; NIH 3T3 viability, CellTiter-Glo ATP luminescence, 48-72 h; Potency, µM (series often up to 96.7 µM), actives largely listed as inhibitors; actives 4.3% (n = 94,000); AID 1345082; also: nearly all actives have a fitted effect of over 55% in size
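ATP-dependent luminescence (CellTiter-Glo) served as the viability signal for NIH 3T3 cells treated with compound for 48 or 72 hr at 37 °C.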
FLuc inh – blocks purified firefly luciferase enzyme activity. P08659. purified P. pyralis luciferase, luminescence, biochemical. Potency, µM (highest dose often 115 µM), usual class: inhibitors. actives 2.5% (n = 76,000). AID 1347043; also: nearly all actives have a fitted effect of over 65% in size
Target sequence (P08659 whole entry, looked up): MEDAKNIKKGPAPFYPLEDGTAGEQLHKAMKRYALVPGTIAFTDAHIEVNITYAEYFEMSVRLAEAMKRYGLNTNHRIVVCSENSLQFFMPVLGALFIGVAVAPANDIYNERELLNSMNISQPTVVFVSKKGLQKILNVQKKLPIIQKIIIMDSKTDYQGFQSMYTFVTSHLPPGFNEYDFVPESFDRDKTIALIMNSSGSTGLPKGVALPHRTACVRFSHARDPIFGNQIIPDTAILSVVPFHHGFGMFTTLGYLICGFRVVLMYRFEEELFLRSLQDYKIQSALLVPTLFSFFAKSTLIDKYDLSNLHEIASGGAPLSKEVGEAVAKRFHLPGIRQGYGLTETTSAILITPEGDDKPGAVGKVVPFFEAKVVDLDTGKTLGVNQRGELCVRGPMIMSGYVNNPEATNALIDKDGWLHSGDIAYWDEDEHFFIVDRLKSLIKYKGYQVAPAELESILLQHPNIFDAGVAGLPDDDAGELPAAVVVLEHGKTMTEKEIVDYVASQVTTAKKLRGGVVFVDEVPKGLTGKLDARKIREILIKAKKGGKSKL
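Cell-free enzyme assay, 10nM P. pyralis luciferase, luciferin and ATP each at 10uM. Inhibition profiled over a 6-point titration, read as luminescence.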
NPR1 antag – human Npr1 receptor antagonism; actives 1.6% (n = 76,000); HEK293 hNpr1 GloSensor cGMP, ANP-stimulated luminescence; P16066; Potency, µM (doses to about 46.3 µM), hits mostly inhibitors; calls by dose curve; also: nearly all actives have a fitted effect of over 60% in size
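Compound pre-incubated 30 min at room temperature on GloSensor-loaded HEK293 cells stably carrying hNpr1 and the pGS-40F cGMP biosensor. Stimulation uses hNppA at 0.1 nM final; luminescence is taken at baseline and 20 min post-agonist.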
HEK293 tox – HEK 293 cell cytotoxicity; actives 6.6% (n = 94,000); Potency, µM (series often up to 115 µM), hits mostly inhibitors; HEK 293 viability, ATP luminescence (CellTiter-Glo), 48-72 h; also: nearly all actives have a fitted effect of over 60% in size
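HEK 293 cells at 250 cells/well were exposed to compounds by pintool transfer for 48 or 72 hr at 37 degree Celsius, 5% CO2. Viability was read as ATP-coupled luminescence with CellTiter-Glo after 10 min at room temperature.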
Each line names hits and unclear results; the compound was inactive in the other large screens; ! = a repeat was not active. Unless noted, calls follow the shape of the dose curve; as a rule, active = well fitted curve in the direction sought with a large enough effect; inconclusive = small, poorly fitted or top-dose-only effect, or another doubt; inactive = no such curve, though single readings can be large; an effect the other way counts as inactive or inconclusive.

O=C(C1CC1)N1CCOc2ccc(CN3CCCC3)cc2C1	none
Cc1ccccc1CN1Cc2nc(-c3cccc(C(N)=O)c3)ccc2OCC1=O	NIH3T3 tox inconclusive, HEK293 tox 71µM
COc1ccc(C(=O)NC[C@@H]2C=C(C)[C@H](Cc3nc4ccncc4[nH]3)C[C@H]2C(C)C)cc1	NIH3T3 tox inconclusive, HEK293 tox 89.1µM
C=CC[C@H]1CC(C)=C[C@H](CC=C)N1Cc1ccc(CN(C)S(C)(=O)=O)o1	NIH3T3 tox inconclusive, HEK293 tox inconclusive
O=C(c1cccc(F)c1)N1CCC2(CC1)CC(N(Cc1ccc(F)cc1)C1CC1)CCO2 (centres undefined)	NIH3T3 tox inconclusive, HEK293 tox inconclusive
COc1ccc(-c2n[nH]c3c2CC(=O)N(CCOc2ccccc2)C3)cc1F	NIH3T3 tox inconclusive, HEK293 tox 100µM
CCc1nc2c(c(-c3ccc(O)cc3)n1)CN(Cc1ccccc1OC)CC2	NIH3T3 tox inconclusive, HEK293 tox 45µM
COc1cccc(CN2CCC3(CC2)CC(c2cccnc2)=NO3)c1	HEK293 tox inconclusive
C[S+](=O)([O-])N1CCC(Cn2ccc3c(N4CCOCC4)nc(-c4cccc(C(N)=O)c4)cc32)CC1	NIH3T3 tox inconclusive
CCn1cc(CN2CCCC23CCN(c2ccc(C(F)(F)F)cn2)CC3)c(C)n1	NIH3T3 tox inconclusive, HEK293 tox inconclusive
COc1ccc(C(=O)NC2CCN(C(=O)c3ccc(-c4cccc(OC)c4)cc3)CC2)cc1	HEK293 tox inconclusive (no result: FLuc inh, NPR1 antag)
Fc1ccccc1CN1CCNc2cnc(OCc3cccnc3)cc2C1	HEK293 tox inconclusive
Cc1ccc([S+](=O)([O-])NC2CCN(C(=O)c3ccc(-c4cncnc4)cc3)CC2)cc1	none (no result: FLuc inh, NPR1 antag)
CN(Cc1cnn(-c2ccc(F)cc2)c1)c1cc(C2CC(O)C2)ncn1 (centres undefined)	NIH3T3 tox inconclusive, NPR1 antag inconclusive, HEK293 tox 28.2µM
O=C(NC[C@@H]1CCCN1)C1CCN(c2nc(-c3ccccc3)nc3c2CCC3)CC1	NIH3T3 tox 22µM, HEK293 tox 32µM
CC1(c2ccccc2)N(Cc2cccnc2)C(=O)OC12CCN(C(=O)C1CCC1)CC2 (centres undefined)	NIH3T3 tox 18µM
Cc1noc(C)c1-c1cc(-c2cccc(N3CCOCC3)c2)cn2cncc12	NIH3T3 tox 18µM, HEK293 tox inconclusive
Cc1ccc(C)c(N2CCN(C(=O)c3cc4n(n3)CC(c3ccc(Cl)cc3)OC4)CC2)c1 (centres undefined)	NIH3T3 tox inconclusive, HEK293 tox 45µM
CC(C)CCN1CCOc2cc(C(=O)Nc3ccccc3)ccc2C1	NIH3T3 tox 11µM, HEK293 tox inconclusive
CCc1nc2c(c(-c3ccc(OC)cc3)n1)CCN(Cc1ccc(C#N)cc1)CC2	HEK293 tox inconclusive (no result: FLuc inh, NPR1 antag)
CC(C)C[C@@H]1N[C@H](C(=O)NCc2ccncc2)Cc2cn(Cc3ccncc3)c3cccc1c23	NIH3T3 tox inconclusive, HEK293 tox 50µM
CCc1nc(-c2c3n(c(=O)n(Cc4ccccc4C(F)(F)F)c2=O)CCCC3)no1	none
Cc1ccnc(NC(=O)C2CC(=O)N(c3n[nH]c4cccc(F)c34)C2)c1 (centres undefined)	NIH3T3 tox inconclusive, HEK293 tox 28µM
CCOC(=O)C1CCN(C(=O)C2CCc3nnc(-c4ccc(F)cc4)n32)CC1 (centres undefined)	none (no result: FLuc inh, NPR1 antag)
O=C(Nc1ccc(F)c(Cl)c1)C1=NO[C@@H]2CN(CCc3ccccc3)C[C@H]12	NIH3T3 tox inconclusive, HEK293 tox 112µM
Fc1ccc(CCNc2nccc(-c3cccnc3)n2)cc1	NIH3T3 tox inconclusive, FLuc inh inconclusive, HEK293 tox inconclusive
COc1ccc(-n2nc(C3CCN(Cc4cccn4C)CC3)[nH]c2=O)cc1	NIH3T3 tox inconclusive, HEK293 tox 40µM
COc1cccc(OC)c1C(=O)N1C(C(=O)NCC(C)C)COC12CCCC(C)C2 (centres undefined)	none
CC(=O)N1CCC([C@@H]2CN(Cc3ccc(F)cc3Cl)C[C@H]2CO)CC1	none
Cc1ccc(NC(=O)Cn2c(-c3ccc(Cl)cc3)nc(C)c(CCO)c2=O)cc1	NIH3T3 tox inconclusive, HEK293 tox 32µM
CCN1c2cc(C(=O)Nc3ccc(C(=O)OC)cc3)ccc2C(=O)N2CCCCCC21 (centres undefined)	NIH3T3 tox inconclusive, HEK293 tox 45µM
O=C(c1nc2ncccn2n1)N1CCCn2cc(-c3ccccc3)nc21	HEK293 tox inconclusive
Clc1ccccc1CNC[C@H]1Cn2cc(-c3ccccc3)nc2CO1	NIH3T3 tox inconclusive, FLuc inh 56µM, HEK293 tox 100µM
CN(C)CCNC(=O)c1ccc2c(c1)C1(CCCN(CC3CC3)C1)CN2C (centres undefined)	NIH3T3 tox 89µM, HEK293 tox inconclusive
COCCN1CCCCCC(O)c2cc(C(=O)N(CCN(C)C)Cc3ccccc3)ccc21 (centres undefined)	NIH3T3 tox inconclusive, HEK293 tox inconclusive
COc1ccc(CNC(=O)C[C@@H]2CCNC[C@@H]2Cc2cc(C(C)(C)C)on2)cc1	HEK293 tox inconclusive
Clc1ccc(CNC2(Cc3cc(COc4ccccc4)on3)COC2)cc1	NIH3T3 tox inconclusive, HEK293 tox 79µM
CC1=C[C@@H](CNCc2cccnc2)[C@H](C(C)C)C[C@H]1Cc1nnc(-c2ccccc2F)o1	HEK293 tox inconclusive
CCCC(=O)NCCc1noc(-c2ccccc2)n1	none
O=C(NCc1ccccc1F)c1cc(-c2cc(Cl)cc(Cl)c2)c2nncn2n1	none (no result: FLuc inh, NPR1 antag)
c1ccc(N2CCN(c3cc4c(cn3)CN(Cc3ccncc3)CCN4)CC2)nc1	NPR1 antag inconclusive, HEK293 tox 79µM
CC(=O)N1CCC(c2nnc3n2C(C(=O)NCc2ccccc2Cl)CC3)CC1 (centres undefined)	none (no result: FLuc inh, NPR1 antag)
O=C(CCC1CCN(Cc2cc3ccccc3o2)CC1)NC1CCN(Cc2ccccc2)C1 (centres undefined)	NIH3T3 tox inconclusive, HEK293 tox inconclusive
O=C(NC1CCN(c2nccc(Nc3ccccc3Cl)n2)CC1)c1ccc(C(F)(F)F)cc1	NIH3T3 tox 32µM, HEK293 tox 40µM (no result: FLuc inh, NPR1 antag)
COc1cccc([S+](=O)([O-])NC[C@@H]2CC[C@H]3C[C@@H]2C3(C)C)c1	NIH3T3 tox inconclusive, HEK293 tox 100µM
CC(C)CNC(=O)CC(c1cccc([N+](=O)[O-])c1)c1c[nH]c2ccccc12 (centres undefined)	NIH3T3 tox inconclusive, HEK293 tox 79µM
COc1ccccc1-c1[nH]nc2ncc(-c3c(C)noc3C)nc12	NIH3T3 tox inconclusive, HEK293 tox 89µM
N#Cc1cccnc1-c1ccc(C(=O)N2CCC(NC(=O)c3ccccc3)CC2)cc1	HEK293 tox inconclusive (no result: FLuc inh, NPR1 antag)
CC1(C)NC(=O)N(CCC(=O)N2CCCCC2c2noc(COCc3ccc(F)cc3)n2)C1=O (centres undefined)	none (no result: FLuc inh, NPR1 antag)
